Experimental data: the supplement of paper PMC10849652
About 7,900 targets were measured; listed, in parts, are those with a hit and a random draw of the rest. About 0.6% of all pairs of compound and target were hits. Values without a mark were called inactive.

What was measured:
Test in all cases: log2 fold change, soluble protein after heating vs DMSO (PISA); higher = thermal stabilisation; K562 cells, 10 uM, 30 min; active = over 0.2 and 3.5 SD of the protein, either way, in both replicates (recomputed)
[1] = compound: COC1=CC=C(C=C1)CN2C=CC3=C2C=C(C=C3)C(=O)NO
In short: (§1)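 Thermal stability values are relative to control samples and come from duplicates. They are expressed as log2 fold changes. For measurement, K562 cells (2×10^6 cells/mL) received 10 μM compound for 30 min, and aliquots were heated for 3 min over 48°C-58°C, pooled, and extracted at 4°C in PBS with 0.5% NP-40. Soluble protein, the supernatant after 21,000xg for 90 min, was quantified by TMTpro 16plex LC-MS/MS with equalised channel sums.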

[2] = compound: CO[C@H]1C[C@@H]2CC[C@@H](C)[C@@](O)(O2)C(=O)C(=O)N2CCCC[C@H]2C(=O)O[C@H]([C@H](C)C[C@@H]2CC[C@H](n3cnnn3)[C@H](OC)C2)CC(=O)[C@H](C)/C=C(\C)[C@@H](O)[C@@H](OC)C(=O)[C@H](C)C[C@H](C)/C=C/C=C/C=C/1C [zotarolimus]
In short: as §1

[3] = compound: COc1cc(Nc2ncc3c(n2)-c2ccc(Cl)cc2C(c2c(F)cccc2OC)=NC3)ccc1C(=O)O [alisertib]
In short: as §1

[4] = compound: COc1cc2nc(-c3cc(F)ccc3O)nc(N[C@@H]3CNC[C@H]3C(C)(C)O)c2cc1OC
In short: as §1

[5] = compound: COc1cccc2cc(-c3nc([C@H]4CC[C@H](C(=O)O)CC4)n4ncnc(N)c34)[nH]c12
In short: as §1

[6] = compound: CS(=O)(=O)CCNCc1ccc(-c2ccc3ncnc(Nc4ccc(OCc5cccc(F)c5)c(Cl)c4)c3c2)o1 [lapatinib]
In short: as §1

[7] = compound: CS(=O)(=O)N1CCN(Cc2cc3nc(-c4cccc5[nH]ncc45)nc(N4CCOCC4)c3s2)CC1 [pictilisib]
In short: as §1

[8] = compound: CON(C)C(=O)N1N=C(c2cc(F)ccc2F)S[C@@]1(CCCN)c1ccccc1 [filanesib]
In short: as §1

[9] = compound: COc1cc(C(=O)O)ccc1NC(=O)[C@@H]1N[C@@H](CC(C)(C)C)[C@](C#N)(c2ccc(Cl)cc2F)[C@H]1c1cccc(Cl)c1F [idasanutlin]
In short: as §1

[10] = compound: COc1cc2ncnc(Nc3ccc(F)c(Cl)c3)c2cc1OCCCN1CCOCC1 [gefitinib]
In short: as §1

Chain of UniProt Q53R41 (Q53R41 whole entry, looked up): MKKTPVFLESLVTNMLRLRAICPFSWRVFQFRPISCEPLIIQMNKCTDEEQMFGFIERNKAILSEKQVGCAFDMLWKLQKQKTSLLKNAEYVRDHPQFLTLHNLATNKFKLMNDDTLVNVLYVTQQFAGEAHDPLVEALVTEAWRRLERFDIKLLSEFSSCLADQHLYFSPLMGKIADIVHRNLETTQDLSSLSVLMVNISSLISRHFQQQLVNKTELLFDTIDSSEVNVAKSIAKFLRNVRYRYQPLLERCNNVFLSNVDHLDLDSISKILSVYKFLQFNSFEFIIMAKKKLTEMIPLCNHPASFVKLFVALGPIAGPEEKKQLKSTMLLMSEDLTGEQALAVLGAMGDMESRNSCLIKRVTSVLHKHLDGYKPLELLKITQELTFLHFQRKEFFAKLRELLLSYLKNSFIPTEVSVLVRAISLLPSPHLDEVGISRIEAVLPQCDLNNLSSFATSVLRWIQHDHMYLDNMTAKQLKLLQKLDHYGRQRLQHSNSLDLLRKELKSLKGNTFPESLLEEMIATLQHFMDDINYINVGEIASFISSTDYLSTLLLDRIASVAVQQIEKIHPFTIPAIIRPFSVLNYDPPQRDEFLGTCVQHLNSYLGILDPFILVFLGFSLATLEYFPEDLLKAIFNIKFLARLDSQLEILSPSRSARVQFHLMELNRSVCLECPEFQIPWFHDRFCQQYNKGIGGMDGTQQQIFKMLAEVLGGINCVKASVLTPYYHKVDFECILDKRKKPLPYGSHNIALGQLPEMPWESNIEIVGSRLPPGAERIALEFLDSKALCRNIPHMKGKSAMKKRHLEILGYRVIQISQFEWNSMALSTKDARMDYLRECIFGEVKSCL
Chain of UniProt Q8IVP5 (Q8IVP5 whole entry, looked up): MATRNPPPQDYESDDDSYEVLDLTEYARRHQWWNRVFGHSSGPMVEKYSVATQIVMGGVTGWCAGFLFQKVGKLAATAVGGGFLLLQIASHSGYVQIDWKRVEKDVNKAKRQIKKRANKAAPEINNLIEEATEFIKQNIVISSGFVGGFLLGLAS
Chain of UniProt Q9BVP2 (Q9BVP2 whole entry, looked up): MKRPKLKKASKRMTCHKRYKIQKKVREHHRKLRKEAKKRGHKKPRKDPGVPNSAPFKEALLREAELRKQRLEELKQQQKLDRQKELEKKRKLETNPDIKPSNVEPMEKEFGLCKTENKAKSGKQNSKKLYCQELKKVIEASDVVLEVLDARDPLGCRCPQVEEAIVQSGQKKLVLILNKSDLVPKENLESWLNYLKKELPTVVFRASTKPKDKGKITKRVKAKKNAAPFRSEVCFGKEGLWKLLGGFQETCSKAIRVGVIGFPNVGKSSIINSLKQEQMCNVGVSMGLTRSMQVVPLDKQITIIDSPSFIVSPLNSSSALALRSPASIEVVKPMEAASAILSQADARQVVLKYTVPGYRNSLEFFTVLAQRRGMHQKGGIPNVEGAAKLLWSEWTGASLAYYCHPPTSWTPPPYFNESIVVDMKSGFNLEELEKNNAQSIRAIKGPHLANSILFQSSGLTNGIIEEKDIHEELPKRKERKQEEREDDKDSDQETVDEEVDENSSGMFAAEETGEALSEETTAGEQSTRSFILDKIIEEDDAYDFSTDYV
Chain of UniProt Q8WUI4 (Q8WUI4 whole entry, looked up): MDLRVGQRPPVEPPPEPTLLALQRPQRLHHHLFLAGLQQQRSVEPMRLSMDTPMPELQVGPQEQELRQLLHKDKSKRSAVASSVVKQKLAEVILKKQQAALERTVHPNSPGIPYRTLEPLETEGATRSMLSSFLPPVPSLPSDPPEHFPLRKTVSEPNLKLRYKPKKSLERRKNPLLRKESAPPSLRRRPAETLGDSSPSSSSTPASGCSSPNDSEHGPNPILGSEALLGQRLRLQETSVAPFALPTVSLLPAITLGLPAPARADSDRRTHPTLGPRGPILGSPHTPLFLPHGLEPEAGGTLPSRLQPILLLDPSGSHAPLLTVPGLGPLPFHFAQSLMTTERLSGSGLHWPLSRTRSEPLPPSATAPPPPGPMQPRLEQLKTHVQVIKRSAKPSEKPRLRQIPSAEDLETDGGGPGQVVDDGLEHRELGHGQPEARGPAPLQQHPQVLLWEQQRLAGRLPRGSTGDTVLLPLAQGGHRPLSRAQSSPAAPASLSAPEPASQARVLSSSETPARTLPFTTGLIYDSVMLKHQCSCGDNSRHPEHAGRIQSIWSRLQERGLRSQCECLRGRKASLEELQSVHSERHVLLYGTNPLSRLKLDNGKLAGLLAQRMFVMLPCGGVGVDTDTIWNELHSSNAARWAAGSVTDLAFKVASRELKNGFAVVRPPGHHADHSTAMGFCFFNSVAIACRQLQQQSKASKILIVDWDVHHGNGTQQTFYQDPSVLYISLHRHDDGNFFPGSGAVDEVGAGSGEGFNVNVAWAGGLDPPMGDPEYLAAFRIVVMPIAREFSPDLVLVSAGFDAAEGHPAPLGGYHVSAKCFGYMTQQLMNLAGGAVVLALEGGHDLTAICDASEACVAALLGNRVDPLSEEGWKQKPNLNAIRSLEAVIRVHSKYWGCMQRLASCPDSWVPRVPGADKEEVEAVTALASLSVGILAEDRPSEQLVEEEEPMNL
Chain of UniProt O60725 (O60725 whole entry, looked up): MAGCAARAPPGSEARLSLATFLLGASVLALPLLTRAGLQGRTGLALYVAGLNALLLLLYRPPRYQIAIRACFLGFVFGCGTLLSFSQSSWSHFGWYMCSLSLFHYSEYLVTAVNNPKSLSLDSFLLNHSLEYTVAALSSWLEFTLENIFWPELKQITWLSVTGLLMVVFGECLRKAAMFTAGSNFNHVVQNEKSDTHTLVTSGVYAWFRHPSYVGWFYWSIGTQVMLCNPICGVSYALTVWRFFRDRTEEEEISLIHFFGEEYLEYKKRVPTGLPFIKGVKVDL
Chain of UniProt Q13227 (Q13227 whole entry, looked up): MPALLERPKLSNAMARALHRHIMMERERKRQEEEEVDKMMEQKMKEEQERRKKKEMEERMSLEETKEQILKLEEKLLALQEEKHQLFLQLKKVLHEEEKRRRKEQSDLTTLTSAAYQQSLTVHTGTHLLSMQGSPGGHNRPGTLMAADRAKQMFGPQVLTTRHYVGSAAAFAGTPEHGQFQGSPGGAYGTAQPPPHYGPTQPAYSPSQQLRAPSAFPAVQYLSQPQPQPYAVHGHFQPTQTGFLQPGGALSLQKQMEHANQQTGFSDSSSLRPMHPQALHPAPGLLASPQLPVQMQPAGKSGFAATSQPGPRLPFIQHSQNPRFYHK
Chain of UniProt P50213 (P50213 whole entry, looked up): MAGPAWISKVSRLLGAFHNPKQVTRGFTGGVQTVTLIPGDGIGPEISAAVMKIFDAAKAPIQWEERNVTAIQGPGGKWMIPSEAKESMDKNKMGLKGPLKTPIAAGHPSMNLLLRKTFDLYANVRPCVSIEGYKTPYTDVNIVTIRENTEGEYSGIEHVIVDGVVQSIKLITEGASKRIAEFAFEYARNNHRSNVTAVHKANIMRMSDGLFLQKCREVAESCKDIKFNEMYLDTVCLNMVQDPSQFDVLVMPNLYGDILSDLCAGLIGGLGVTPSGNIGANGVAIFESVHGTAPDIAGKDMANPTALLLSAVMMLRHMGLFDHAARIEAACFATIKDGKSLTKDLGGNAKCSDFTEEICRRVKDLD
Chain of UniProt Q9Y324 (Q9Y324 whole entry, looked up): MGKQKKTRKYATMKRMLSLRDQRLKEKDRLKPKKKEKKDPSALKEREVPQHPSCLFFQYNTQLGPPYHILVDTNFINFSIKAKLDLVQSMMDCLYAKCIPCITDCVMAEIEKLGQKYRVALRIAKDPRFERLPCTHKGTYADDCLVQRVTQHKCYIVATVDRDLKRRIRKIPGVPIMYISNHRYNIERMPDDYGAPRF
Chain of UniProt P30711 (P30711 whole entry, looked up): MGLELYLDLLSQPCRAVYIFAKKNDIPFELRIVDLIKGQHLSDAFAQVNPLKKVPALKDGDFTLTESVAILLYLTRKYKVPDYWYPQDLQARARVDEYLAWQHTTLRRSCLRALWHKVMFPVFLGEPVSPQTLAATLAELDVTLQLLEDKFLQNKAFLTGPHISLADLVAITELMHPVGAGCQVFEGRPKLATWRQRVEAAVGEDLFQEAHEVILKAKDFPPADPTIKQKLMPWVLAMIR
Chain of UniProt Q53T59 (Q53T59 whole entry, looked up): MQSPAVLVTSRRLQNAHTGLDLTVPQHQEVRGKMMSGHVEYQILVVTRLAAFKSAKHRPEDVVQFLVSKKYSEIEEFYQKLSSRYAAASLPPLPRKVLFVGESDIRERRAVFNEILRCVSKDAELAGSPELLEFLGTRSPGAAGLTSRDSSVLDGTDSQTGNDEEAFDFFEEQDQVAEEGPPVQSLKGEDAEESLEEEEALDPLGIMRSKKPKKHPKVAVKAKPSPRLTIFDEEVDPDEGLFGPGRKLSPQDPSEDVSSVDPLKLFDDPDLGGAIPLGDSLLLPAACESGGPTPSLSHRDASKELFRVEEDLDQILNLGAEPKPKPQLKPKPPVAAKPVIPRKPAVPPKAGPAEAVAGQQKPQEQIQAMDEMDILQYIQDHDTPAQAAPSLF
Chain of UniProt P49841 (P49841 whole entry, looked up): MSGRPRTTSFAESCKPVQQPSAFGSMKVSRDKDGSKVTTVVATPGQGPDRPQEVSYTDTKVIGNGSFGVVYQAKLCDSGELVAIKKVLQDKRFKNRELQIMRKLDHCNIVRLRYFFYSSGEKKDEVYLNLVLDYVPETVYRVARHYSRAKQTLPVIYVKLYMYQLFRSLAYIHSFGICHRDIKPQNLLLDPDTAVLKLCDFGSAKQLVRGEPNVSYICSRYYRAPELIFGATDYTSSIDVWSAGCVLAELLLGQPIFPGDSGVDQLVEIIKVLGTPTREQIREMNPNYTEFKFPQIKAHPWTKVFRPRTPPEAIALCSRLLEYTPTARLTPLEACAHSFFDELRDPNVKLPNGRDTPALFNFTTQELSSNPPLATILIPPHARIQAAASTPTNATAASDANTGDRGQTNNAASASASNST
Chain of UniProt Q9Y248 (Q9Y248 whole entry, looked up): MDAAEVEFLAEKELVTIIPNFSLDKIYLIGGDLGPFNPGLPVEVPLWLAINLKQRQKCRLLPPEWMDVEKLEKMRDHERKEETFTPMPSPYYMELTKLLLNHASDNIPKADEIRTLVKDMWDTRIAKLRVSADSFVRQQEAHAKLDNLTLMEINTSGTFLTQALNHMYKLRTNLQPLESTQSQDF

| Target | log2 fold change [1] | log2 fold change [2] | log2 fold change [3] | log2 fold change [4] | log2 fold change [5] | log2 fold change [6] | log2 fold change [7] | log2 fold change [8] | log2 fold change [9] | log2 fold change [10] |
| --- | --- | --- | --- | --- | --- | --- | --- | --- | --- | --- |
| FAT2 (UniProt Q9NYQ8) | 0.247 | 0.104 | 0.208 | 0.031 | -0.024 | -0.089 | -0.497 | – | – | – |
| HNRNPUL1 (UniProt M0R247) | -0.028 | -0.468 | – | 0.117 | – | -0.15 | – | 0.029 | 0.277 | 0.1 |
| GOLGA6B (UniProt A6NDN3) | 0.088 | – | -0.092 | – | 0.102 | – | 0.144 | -0.115 | – | 0.012 |
| FIZ1 (UniProt Q96SL8) | -0.081 | 0.048 | 0.117 | – | -0.108 | – | 0.016 | 0.078 | – | 0.001 |
| GPS2 (UniProt Q13227) | -0.108 | – | -0.067 | 0.135 | 0.152 | -0.044 | – | 0.018 | – | 0.008 |
| HDAC10 (UniProt Q969S8) | – | -0.022 | -0.264 | 0.049 | 0.065 | 0.044 | 0.084 | – | -0.157 | 0.168 |
| GID4 (UniProt Q8IVV7) | – | 0.013 | -0.074 | 0.097 | 0.01 | -0.14 | 0.024 | -0.089 | -0.023 | -0.067 |
| FMR1 (UniProt Q06787) | -0.3 | 0.005 | -0.023 | 0.286 | 0.322 | -0.027 | 0.036 | 0.219 | – | – |
| GSTT1 (UniProt P30711) | 0.014 | 0.07 | -0.118 | -0.015 | 0.029 | 0.003 | 0.027 | – | 0 | 0.023 |
| HDAC7 isoform 5 (UniProt Q8WUI4) | – | 0.054 | -0.075 | 0.075 | 0.046 | 0.071 | -0.004 | 0.121 | 0.024 | -0.015 |
| HNRNPK isoform 3 (UniProt P61978) | -0.025 | – | -0.063 | – | 0.005 | – | 0.057 | 0.077 | – | -0.066 |
| HAUS4 (UniProt Q9H6D7) | – | 0.05 | -0.103 | 0.024 | 0.323 | -0.038 | -0.162 | 0.245 | 0.126 | -0.086 |
| HBZ, A0A494C057 | – | – | 1.67 | – | 0.009 | – | – | – | – | 0.151 |
| GSE1 (UniProt Q14687) | – | -0.063 | – | – | – | – | – | – | – | 0.224 |
| GSK3B isoform 2 (UniProt P49841) | 0.133 | 0.013 | – | 0.056 | 0.022 | -0.013 | 0.014 | -0.034 | -0.121 | -0.041 |
| FASTKD1 (UniProt Q53R41) | -0.037 | -0.192 | – | – | – | – | 0.127 | -0.011 | -0.028 | 0.473 |
| HS1BP3 (UniProt Q53T59) | 0.032 | 0.02 | – | 0.087 | – | 0.118 | – | -0.085 | 0.039 | -0.196 |
| HSPA2 (UniProt P54652) | -0.103 | – | -0.077 | – | 0.076 | – | – | 0.026 | 0.032 | 0.005 |

| Target | log2 fold change [1] | log2 fold change [2] | log2 fold change [3] | log2 fold change [4] | log2 fold change [5] | log2 fold change [6] | log2 fold change [7] | log2 fold change [8] | log2 fold change [9] | log2 fold change [10] |
| --- | --- | --- | --- | --- | --- | --- | --- | --- | --- | --- |
| GNL3 (UniProt Q9BVP2) | – | -0.012 | -0.12 | – | 0.071 | – | 0.061 | -0.038 | -0.212 | 0.067 |
| IDH3A isoform 2 (UniProt P50213) | 0.32 | -0.056 | – | – | – | – | – | – | -0.246 | 0.029 |
| HDAC1 (UniProt Q13547) | – | -0.019 | 0.031 | 0 | 0.024 | 0.141 | 0.06 | 0.059 | -0.023 | 0.025 |
| H3-3A (UniProt P84243) | – | 0.009 | 0.098 | 0.179 | -0.062 | -0.042 | – | -0.187 | – | 0.035 |
| FYB1 isoform 3 (UniProt O15117) | 0.001 | – | -0.035 | 0.026 | 0.134 | 0.068 | 0.108 | 0.06 | -0.106 | 0.103 |
| FGG (UniProt P02679) | – | – | – | -0.068 | – | -0.001 | -0.367 | – | – | – |
| FUNDC1 (UniProt Q8IVP5) | – | – | 0.011 | -0.138 | 0.172 | 0.101 | – | -0.193 | – | – |
| GPD1 (UniProt P21695) | – | 0.022 | 0.077 | -0.051 | 0.111 | 0.015 | 0.203 | -0.083 | -0.289 | 0.368 |
| FCF1 (UniProt Q9Y324) | -0.026 | – | -0.272 | 0.1 | -0.299 | 0.157 | -0.262 | 0.405 | – | – |
| IFNGR1 (UniProt P15260) | – | -0.067 | -0.09 | 0.207 | 0.143 | -0.058 | -0.085 | 0.091 | 0.105 | 0.097 |
| FBXO9 (UniProt Q9UK97) | 0.124 | -0.027 | 0.466 (active) | -0.169 | 0.077 | 0.012 | 0.036 | – | – | 0.007 |
| GOLGA8R (UniProt I6L899) | 0.591 (active) | -0.027 | – | 0.345 | – | -0.093 | 0.01 | – | 0.022 | – |
| ICMT (UniProt O60725) | -0.083 | – | -0.046 | -0.112 | 0.085 | 0.206 | – | -0.189 | -0.029 | 0.154 |
| FAT1 (UniProt Q14517) | 0.098 | -0.08 | -0.267 | 0.027 | -0.098 | 0.029 | 0.041 | 0.097 | – | 0.023 |
| HEATR3 (UniProt Q7Z4Q2) | 0.027 | -0.004 | 0.099 | -0.083 | 0.046 | 0.004 | -0.134 | 0.007 | – | 0.072 |
| GINS2 (UniProt Q9Y248) | 0.057 | 0.29 | -0.069 | 0.025 | -0.089 | -0.026 | -0.119 | -0.021 | – | 0.035 |
| GBE1 (UniProt Q04446) | 0.048 | 0.045 | 0.019 | -0.168 | -0.102 | -0.022 | – | – | 0.002 | – |
